Results reported in ChEMBL document CHEMBL1961873, “Compounds: GSK PKIS; Assays: Nanosyn kinase panel” (2012).

Experiments:
[1] = target: Serine/threonine-protein kinase MARK2 (Homo sapiens) (UniProt Q7KZI7); conditions: at 1 µM
[2] = target: PAS domain-containing serine/threonine-protein kinase (Homo sapiens) (UniProt Q96RG2); conditions: at 0.1 µM
[3] = target: PAS domain-containing serine/threonine-protein kinase (Homo sapiens) (UniProt Q96RG2); conditions: at 1 µM
[4] = target: Phosphorylase b kinase gamma catalytic chain, skeletal muscle/heart isoform (Homo sapiens) (UniProt Q16816); conditions: at 0.1 µM
Chain of Phosphorylase b kinase gamma catalytic chain, skeletal muscle/heart isoform (Homo sapiens) (Q16816 whole entry, looked up, canonical isoform): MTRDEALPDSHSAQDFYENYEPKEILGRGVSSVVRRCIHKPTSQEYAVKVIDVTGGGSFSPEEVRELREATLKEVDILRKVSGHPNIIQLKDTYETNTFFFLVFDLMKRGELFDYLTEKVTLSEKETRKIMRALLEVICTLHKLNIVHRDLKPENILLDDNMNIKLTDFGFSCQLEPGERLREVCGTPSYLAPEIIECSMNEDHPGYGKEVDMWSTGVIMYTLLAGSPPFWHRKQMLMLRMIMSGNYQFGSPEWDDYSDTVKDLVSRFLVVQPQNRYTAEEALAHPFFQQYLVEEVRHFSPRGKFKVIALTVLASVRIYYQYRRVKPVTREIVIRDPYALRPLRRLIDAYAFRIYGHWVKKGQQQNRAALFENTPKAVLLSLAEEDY

[5] = target: Phosphorylase b kinase gamma catalytic chain, skeletal muscle/heart isoform (Homo sapiens) (UniProt Q16816); conditions: at 1 µM
[6] = target: T1, Phosphorylase b kinase gamma catalytic chain, liver/testis isoform (Homo sapiens) (UniProt P15735); conditions: at 0.1 µM
T1 sequence (whole entry): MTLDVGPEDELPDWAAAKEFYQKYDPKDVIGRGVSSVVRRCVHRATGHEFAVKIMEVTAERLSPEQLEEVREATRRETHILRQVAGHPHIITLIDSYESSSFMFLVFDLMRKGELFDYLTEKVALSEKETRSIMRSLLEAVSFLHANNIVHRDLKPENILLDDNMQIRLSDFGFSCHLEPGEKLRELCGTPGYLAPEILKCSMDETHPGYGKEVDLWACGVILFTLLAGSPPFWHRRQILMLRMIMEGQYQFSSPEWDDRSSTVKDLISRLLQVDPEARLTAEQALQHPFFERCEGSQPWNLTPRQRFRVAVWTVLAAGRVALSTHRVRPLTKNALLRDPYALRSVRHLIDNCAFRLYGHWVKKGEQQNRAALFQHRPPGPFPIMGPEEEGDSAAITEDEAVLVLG

[7] = target: T1, Phosphorylase b kinase gamma catalytic chain, liver/testis isoform (Homo sapiens); conditions: at 1 µM
[8] = target: Serine/threonine-protein kinase pim-1 (Homo sapiens) (UniProt P11309); conditions: at 0.1 µM
Chain of Serine/threonine-protein kinase pim-1 (Homo sapiens) (P11309 whole entry, looked up): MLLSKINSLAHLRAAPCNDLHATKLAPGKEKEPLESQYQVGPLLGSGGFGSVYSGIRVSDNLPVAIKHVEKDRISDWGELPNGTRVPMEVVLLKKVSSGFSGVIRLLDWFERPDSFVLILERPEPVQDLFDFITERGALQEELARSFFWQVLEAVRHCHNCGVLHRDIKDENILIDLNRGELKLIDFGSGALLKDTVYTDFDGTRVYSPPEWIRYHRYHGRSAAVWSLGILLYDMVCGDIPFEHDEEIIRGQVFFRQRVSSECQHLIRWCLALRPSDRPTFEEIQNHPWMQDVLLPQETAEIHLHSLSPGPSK

[9] = target: Serine/threonine-protein kinase pim-1 (Homo sapiens) (UniProt P11309); conditions: at 1 µM
[10] = target: Serine/threonine-protein kinase pim-2 (Homo sapiens) (UniProt Q9P1W9); conditions: at 0.1 µM
Chain of Serine/threonine-protein kinase pim-2 (Homo sapiens) (Q9P1W9 whole entry, looked up): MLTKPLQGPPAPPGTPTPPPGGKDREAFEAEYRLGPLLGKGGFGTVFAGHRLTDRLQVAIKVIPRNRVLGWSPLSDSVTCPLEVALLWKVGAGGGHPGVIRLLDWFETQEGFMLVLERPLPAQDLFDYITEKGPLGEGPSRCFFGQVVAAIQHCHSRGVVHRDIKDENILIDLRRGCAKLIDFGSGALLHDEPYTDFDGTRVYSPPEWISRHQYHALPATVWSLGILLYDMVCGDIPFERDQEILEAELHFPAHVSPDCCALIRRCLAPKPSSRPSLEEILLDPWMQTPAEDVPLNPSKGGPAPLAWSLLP

[11] = target: Serine/threonine-protein kinase pim-2 (Homo sapiens) (UniProt Q9P1W9); conditions: at 1 µM
[12] = target: Serine/threonine-protein kinase pim-3 (Homo sapiens) (UniProt Q86V86); conditions: at 0.1 µM
[13] = target: Serine/threonine-protein kinase pim-3 (Homo sapiens) (UniProt Q86V86); conditions: at 1 µM
[14] = target: T2, MAP kinase-activated protein kinase 5 (Homo sapiens) (UniProt Q8IW41); conditions: at 0.1 µM
T2 sequence (whole entry): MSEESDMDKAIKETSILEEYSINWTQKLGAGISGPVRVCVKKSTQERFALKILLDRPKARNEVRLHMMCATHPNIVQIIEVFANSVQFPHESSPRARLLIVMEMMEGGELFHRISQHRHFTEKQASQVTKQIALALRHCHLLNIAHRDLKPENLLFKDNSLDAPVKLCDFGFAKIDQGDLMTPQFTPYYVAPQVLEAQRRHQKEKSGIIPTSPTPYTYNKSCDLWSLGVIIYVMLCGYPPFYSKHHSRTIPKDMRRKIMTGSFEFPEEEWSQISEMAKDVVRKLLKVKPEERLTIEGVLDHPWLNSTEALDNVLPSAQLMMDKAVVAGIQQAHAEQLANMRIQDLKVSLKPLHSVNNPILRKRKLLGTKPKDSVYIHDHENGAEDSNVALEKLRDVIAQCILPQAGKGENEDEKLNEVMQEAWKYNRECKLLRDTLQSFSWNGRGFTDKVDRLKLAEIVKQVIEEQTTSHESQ

[15] = target: T2, MAP kinase-activated protein kinase 5 (Homo sapiens); conditions: at 1 µM
[16] = target: Serine/threonine-protein kinase SIK1 (Homo sapiens) (UniProt P57059); conditions: at 0.1 µM
Chain of Serine/threonine-protein kinase SIK1 (Homo sapiens) (P57059 whole entry): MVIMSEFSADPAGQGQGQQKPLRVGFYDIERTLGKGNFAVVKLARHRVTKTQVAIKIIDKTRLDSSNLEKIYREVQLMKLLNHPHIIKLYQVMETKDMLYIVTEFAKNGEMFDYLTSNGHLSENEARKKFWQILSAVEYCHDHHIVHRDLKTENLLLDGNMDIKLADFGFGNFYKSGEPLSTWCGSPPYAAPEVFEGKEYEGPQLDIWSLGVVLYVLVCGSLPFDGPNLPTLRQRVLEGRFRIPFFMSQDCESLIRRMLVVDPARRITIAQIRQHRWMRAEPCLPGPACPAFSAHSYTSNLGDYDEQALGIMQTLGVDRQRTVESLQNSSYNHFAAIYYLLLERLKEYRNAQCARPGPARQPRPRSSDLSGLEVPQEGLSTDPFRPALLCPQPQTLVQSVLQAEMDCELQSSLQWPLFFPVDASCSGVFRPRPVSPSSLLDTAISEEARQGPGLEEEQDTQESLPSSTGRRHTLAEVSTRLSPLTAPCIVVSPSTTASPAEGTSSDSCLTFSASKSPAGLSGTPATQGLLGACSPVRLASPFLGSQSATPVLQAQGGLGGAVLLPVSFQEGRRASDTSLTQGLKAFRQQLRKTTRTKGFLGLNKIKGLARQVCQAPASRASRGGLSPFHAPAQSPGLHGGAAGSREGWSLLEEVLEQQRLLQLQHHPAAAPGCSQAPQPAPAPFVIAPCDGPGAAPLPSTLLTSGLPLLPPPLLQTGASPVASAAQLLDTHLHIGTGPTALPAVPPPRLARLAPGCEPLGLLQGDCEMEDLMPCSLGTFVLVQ

[17] = target: Serine/threonine-protein kinase SIK1 (Homo sapiens) (UniProt P57059); conditions: at 1 µM
[18] = target: Serine/threonine-protein kinase SIK2 (Homo sapiens) (UniProt Q9H0K1); conditions: at 0.1 µM
Chain of Serine/threonine-protein kinase SIK2 (Homo sapiens) (Q9H0K1 whole entry, looked up): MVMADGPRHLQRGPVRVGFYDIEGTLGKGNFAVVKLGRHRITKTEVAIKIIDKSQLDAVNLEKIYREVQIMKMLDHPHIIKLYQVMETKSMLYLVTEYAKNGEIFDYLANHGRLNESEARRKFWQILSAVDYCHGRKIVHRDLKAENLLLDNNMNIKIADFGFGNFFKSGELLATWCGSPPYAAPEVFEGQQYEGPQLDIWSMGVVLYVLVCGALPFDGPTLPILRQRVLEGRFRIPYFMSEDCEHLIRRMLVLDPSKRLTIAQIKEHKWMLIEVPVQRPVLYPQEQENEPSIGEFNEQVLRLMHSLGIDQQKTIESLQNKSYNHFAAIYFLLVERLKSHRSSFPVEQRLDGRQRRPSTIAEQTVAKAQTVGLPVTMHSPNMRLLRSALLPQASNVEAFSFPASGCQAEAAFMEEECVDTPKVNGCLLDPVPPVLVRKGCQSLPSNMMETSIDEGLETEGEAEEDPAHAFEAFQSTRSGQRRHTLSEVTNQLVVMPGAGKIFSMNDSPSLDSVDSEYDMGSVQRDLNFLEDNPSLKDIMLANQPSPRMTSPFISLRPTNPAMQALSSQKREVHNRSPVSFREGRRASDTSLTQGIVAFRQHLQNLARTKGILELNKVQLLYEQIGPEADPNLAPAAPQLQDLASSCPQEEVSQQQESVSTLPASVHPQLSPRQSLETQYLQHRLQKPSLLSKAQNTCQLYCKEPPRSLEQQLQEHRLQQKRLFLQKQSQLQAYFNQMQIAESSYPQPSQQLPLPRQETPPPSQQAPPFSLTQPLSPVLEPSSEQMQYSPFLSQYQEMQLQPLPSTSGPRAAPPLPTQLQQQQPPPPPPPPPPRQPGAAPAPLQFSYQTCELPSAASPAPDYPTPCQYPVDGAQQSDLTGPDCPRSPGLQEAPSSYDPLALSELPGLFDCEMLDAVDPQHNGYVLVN

[19] = target: Serine/threonine-protein kinase SIK2 (Homo sapiens) (UniProt Q9H0K1); conditions: at 1 µM
[20] = target: T3, Serine/threonine-protein kinase TBK1 (Homo sapiens) (UniProt Q9UHD2); conditions: at 0.1 µM;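 note: values are the mean TBK1 inhibition, taken from the GSK PKIS screening data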
T3 sequence (whole entry): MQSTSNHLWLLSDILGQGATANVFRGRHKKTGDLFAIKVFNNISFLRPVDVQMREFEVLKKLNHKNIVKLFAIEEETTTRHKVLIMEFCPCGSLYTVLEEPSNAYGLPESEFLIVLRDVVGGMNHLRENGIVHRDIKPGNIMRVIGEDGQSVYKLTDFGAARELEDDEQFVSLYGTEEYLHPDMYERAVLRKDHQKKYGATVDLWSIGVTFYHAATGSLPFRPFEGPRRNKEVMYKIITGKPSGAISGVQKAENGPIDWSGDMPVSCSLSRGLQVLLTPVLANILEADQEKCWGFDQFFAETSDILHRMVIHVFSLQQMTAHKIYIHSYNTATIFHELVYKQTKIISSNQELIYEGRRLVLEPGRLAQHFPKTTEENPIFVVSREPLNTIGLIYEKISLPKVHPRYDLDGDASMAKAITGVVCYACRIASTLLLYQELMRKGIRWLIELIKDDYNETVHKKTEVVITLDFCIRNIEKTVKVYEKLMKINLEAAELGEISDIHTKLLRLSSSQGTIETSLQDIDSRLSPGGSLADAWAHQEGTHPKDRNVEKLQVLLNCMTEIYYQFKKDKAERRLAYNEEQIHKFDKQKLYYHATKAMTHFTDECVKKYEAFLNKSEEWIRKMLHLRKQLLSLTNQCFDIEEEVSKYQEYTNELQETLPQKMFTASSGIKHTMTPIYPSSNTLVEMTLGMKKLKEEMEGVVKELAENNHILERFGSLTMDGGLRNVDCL

Chain of Serine/threonine-protein kinase MARK2 (Homo sapiens) (Q7KZI7 whole entry, the tested form may be a part): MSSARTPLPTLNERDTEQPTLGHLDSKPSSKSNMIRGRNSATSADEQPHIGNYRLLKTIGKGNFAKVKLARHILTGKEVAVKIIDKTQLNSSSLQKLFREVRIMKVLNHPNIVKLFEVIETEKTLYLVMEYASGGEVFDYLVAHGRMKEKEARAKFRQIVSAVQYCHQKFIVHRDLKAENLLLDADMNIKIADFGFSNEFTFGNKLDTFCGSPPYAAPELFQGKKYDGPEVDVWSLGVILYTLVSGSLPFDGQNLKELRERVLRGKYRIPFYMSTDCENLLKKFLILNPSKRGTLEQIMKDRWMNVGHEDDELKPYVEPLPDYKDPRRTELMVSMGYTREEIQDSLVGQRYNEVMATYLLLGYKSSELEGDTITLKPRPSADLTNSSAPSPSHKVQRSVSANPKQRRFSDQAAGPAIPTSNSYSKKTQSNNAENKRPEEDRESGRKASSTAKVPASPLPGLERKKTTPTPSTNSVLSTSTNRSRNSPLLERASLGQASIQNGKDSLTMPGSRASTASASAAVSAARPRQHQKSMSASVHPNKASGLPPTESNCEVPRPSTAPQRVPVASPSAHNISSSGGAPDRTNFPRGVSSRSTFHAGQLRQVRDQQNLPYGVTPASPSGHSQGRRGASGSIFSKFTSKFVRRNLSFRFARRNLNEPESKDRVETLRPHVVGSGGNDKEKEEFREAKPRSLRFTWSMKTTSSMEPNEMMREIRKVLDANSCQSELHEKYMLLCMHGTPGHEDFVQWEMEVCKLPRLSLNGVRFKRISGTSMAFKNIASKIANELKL
Chain of PAS domain-containing serine/threonine-protein kinase (Homo sapiens) (Q96RG2 whole entry, the tested form may be a part, canonical isoform): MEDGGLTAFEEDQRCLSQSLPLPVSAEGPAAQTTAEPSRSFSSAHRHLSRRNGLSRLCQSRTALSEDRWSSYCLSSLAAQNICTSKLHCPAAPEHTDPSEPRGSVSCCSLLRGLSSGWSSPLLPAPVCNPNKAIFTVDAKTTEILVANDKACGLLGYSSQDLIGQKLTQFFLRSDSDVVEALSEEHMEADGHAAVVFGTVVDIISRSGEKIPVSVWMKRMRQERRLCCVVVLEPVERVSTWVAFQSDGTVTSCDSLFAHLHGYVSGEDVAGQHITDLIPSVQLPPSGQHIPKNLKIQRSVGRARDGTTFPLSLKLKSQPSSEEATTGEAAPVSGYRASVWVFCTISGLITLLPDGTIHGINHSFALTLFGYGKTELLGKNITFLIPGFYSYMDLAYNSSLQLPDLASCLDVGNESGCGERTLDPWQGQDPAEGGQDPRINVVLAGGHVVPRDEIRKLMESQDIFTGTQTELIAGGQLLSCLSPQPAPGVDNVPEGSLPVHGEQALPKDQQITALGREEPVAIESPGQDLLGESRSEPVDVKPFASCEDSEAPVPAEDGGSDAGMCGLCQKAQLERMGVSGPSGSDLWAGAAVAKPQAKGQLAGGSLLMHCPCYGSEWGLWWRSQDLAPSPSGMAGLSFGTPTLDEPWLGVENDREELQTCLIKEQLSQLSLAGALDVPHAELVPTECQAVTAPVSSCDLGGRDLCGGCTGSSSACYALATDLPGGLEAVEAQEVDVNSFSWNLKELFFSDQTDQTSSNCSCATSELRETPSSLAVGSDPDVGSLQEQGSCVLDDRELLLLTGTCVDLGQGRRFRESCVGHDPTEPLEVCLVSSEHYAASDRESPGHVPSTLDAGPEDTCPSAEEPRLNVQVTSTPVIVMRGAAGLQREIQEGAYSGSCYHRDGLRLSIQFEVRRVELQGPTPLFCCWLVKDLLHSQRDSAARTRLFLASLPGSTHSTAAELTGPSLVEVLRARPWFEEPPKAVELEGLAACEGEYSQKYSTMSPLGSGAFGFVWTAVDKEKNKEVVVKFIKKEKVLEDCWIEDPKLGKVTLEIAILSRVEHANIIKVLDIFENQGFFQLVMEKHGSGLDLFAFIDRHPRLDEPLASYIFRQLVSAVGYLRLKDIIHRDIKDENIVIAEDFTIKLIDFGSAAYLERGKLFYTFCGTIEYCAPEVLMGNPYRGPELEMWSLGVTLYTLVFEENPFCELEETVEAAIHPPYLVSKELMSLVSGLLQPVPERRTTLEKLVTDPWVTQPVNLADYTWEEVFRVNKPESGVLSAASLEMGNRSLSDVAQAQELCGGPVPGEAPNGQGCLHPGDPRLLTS

SMILES	inhibition [1] [%]	inhibition [2] [%]	inhibition [3] [%]	inhibition [4] [%]	inhibition [5] [%]	inhibition [6] [%]	inhibition [7] [%]	inhibition [8] [%]	inhibition [9] [%]	inhibition [10] [%]	inhibition [11] [%]	inhibition [12] [%]	inhibition [13] [%]	inhibition [14] [%]	inhibition [15] [%]	inhibition [16] [%]	inhibition [17] [%]	inhibition [18] [%]	inhibition [19] [%]	inhibition [20] [%]
CCn1c(-c2nonc2N)nc2c(C#CC(C)(C)O)ncc(OCC3CCNCC3)c21	46.5	0.98	12.8	2.88	9.61	4.03	6.94	2.14	17.3	-3.05	3.34	3.02	21	1.57	2.94	4.3	18	3.58	18.4	5.26
CCn1c(-c2nonc2N)nc2c(C#CCN)ncc(OCCCN)c21	10.1	1.4	16.9	3.15	5.73	-1.7	4.75	4.76	36	3.26	5.54	9.18	33	-1.32	1.09	-4.16	-7.22	-2.87	-1.04	-0.18
COc1cccc(-n2ncc3c(N/N=C/c4ccncc4)ncnc32)c1	2.54	0.3	0.25	5.39	17.6	5.48	7.43	1.36	3.36	0.77	1.69	0.83	4.38	1.56	3.04	4.22	27.9	15.4	54	3.12
CCn1c(-c2nonc2N)nc2c(C#CC(C)(C)O)nc(O[C@@H](CN)c3ccccc3)cc21	90.5	0.53	15.9	1.61	12.3	-3.09	-0.93	4.64	35.2	2.45	20.6	4.66	39	-0.85	-1.11	-0.97	8.3	-0.81	14.8	20.9
Fc1ccc(-c2ncn(C3CCNCC3)c2-c2ccnc(Oc3ccccc3)n2)cc1	-1.83	0.55	-1	3.99	2.25	1.69	1.14	-1.15	-0.11	-3.22	-3.69	-0.25	-0.02	0.89	1.1	2.14	8.86	-0.18	7.64	0.83
COc1cccc(COc2cc(-n3cnc4ccccc43)sc2C(N)=O)c1	-1.4	1.11	1.08	2.26	3.47	1.62	0.45	0.5	0.84	0.51	1.31	0.12	0.33	0.16	-0.81	-0.86	3.4	-0.88	-4.75	-1.18
CCn1c(-c2nonc2N)nc2c(C#CC(C)(C)O)ncc(OC[C@@H]3CCCN3)c21	51.9	0.57	7.61	1.02	2.21	1.45	1.65	1.6	7.63	1.1	7.09	1.81	10.1	0.11	0.32	1.03	4.19	-4.09	6.59	5.1
Cc1cc(-c2ccco2)cc(C)c1/C=C/c1cncc(-c2nn[nH]n2)c1	-0.28	1.32	1.25	3.4	4.41	1.33	1.22	0.14	1.06	0.57	1.49	0.12	1.83	0.41	0.28	-0.49	6.77	-2.65	0.13	0.36
NS(=O)(=O)c1ccc(N/C=C2\C(=O)Nc3ccc4ncsc4c32)cc1	34.6	-0.28	0.4	15.2	47.6	7.45	19.8	1.16	4.82	0.27	1.21	0.54	4.12	2.27	7.16	2.12	21	9	25.8	10.7
Nc1nonc1-c1nc2cnccc2n1C1CCCCC1	21.9	1.01	12.9	-3.58	8.25	-4.48	-2.24	29.8	79.2	5.24	37.5	11.4	56.9	-0.83	-1.13	-4.72	-3.76	-6.25	9.23	3.95
NC(=O)c1sc(-n2cnc3cc(C(F)(F)F)ccc32)cc1OCc1ccccc1Br	2.11	1.33	0.96	0.3	5.87	2.5	3.01	1.18	1.5	-0.35	1.16	1.55	2.84	0.86	0.76	6.45	1.7	-0.18	3.79	0.98
COc1cc2c(cc1Nc1nc(Nc3ccsc3C(N)=O)c3cc[nH]c3n1)N(C(=O)CN(C)C)CCC2	5.44	0.93	1.03	8.54	41.3	-0.5	-0.53	31.3	79.8	0.47	3.29	6.22	38.3	1.1	1.23	-0.68	-0.04	-2.92	5.93	9.46
COc1cc(C=NNc2ncnc3c2cnn3Cc2ccccc2)ccc1O	4.82	-0.31	0.37	-1.3	2.64	-7.11	-6.49	-0.98	1.73	0.65	4.62	1.07	5.08	-1.78	-1.84		-3.99	-6		0.04
NS(=O)(=O)c1ccc(-c2ccc3c(NC(=O)C4CC4)n[nH]c3c2)cc1	2.59	0.57	-1.27	-3.09	3.54	2.77	0	1.16	0.95	-0.15	0.28	-0.26	-1.81	0.51	0.89	5.15	3.27	1.79	8.87	5.3
